# Screening results as filed in PubChem BioAssay.
# SARS PLpro yeast: blocks SARS-CoV papain-like protease in a yeast assay; 330,000 compounds, 0.19% hits; Potency, µM (highest dose often 32.9 µM), for the others: at the highest dose activity, positive = growth rescue, hits mostly activators; S. cerevisiae expressing SARS-CoV PLpro, growth rescue; calls by dose curve; further: potency means the concentration at half of the fitted maximal effect; 0% is about no effect; nearly all actives have a fitted effect of over 55% in size
# HCV inhibitor: blocks hepatitis C virus; Huh7.5.1 HCVcc-Cre infection, luciferase reporter, 44 h; Potency, µM (series often up to 41.8 µM), for inactives: top-dose activity change, negative = inhibition, usual class: inhibitors; 340,000 compounds, 3.4% hits; AID 651820; active means well fitted inhibition curve with a large enough effect; inconclusive means small, poorly fitted or top-dose-only effect, or another doubt; inactive means no such curve, though single readings can be large or run the other way; further: potency means the concentration at half of the fitted maximal effect; on the % scale 0 is the no-effect control and ±100 the full control effect
#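 Luciferase read-out (15 sec integration) after a 15 min room-temperature substrate step quantifies HCVcc-Cre infection. Cells, 1,000 per well, had compound added 4 h post-plating, then virus at ~0.5 moi, and were cultured 44 h.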
# HCMV inh: inhibitors of human cytomegalovirus; HFF cells, HCMV-luciferase reporter, 72 h; hits give low values; activity change, negative = inhibition, % at 57.5 µM; 410,000 compounds, 4.5% hits; AID 1259415; in the data active means activity change below about -60%; inconclusive means no clear call, values can overlap the other calls; inactive means above about -39%; further: on the % scale 0 is the no-effect control and ±100 the full control effect
#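 Two compound doses tested in HFFs infected with HCMV-luciferase, MOI 1 PFU/cell, 72 h at 37C. Lysate luminescence read with OneGlo; data normalized against buffer-only and 10uM Salinomycin inhibitor controls.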
# MARV entry inh: blocks Marburg virus binding to or entry into cells; 300,000 compounds, 1.8% hits; Marburg virus pseudotyped entry inhibition, cell reporter; Potency, µM (doses to about 37.8 µM), inactives show at the top dose activity change, negative = inhibition, actives largely listed as inhibitors; calls by dose curve; tested in HEK293 cells; further: potency means the concentration at half of the fitted maximal effect; on the % scale 0 is the no-effect control and ±100 the full control effect
# FMDV inh: antivirals against foot and mouth disease virus. AID 1159524. Potency, µM (titrated, usually from 57.9 µM), for inactives: at the top dose activity change, negative = inhibition, actives largely listed as inhibitors. FMDV antiviral cell-based qHTS. 410,000 compounds, 1.2% hits; calls by dose curve; tested in HEK293T cells; further: read-out not given here; potency means the concentration at half of the fitted maximal effect; on the % scale 0 is the no-effect control and ±100 the full control effect; nearly all actives have a fitted effect of over 45% in size
# Lassa entry inh: inhibitors of Lassa virus binding or cell entry; Lassa virus pseudotype entry inhibition, cell reporter; Potency, µM (highest dose often 37.9 µM), without a hit: top-dose activity change, negative = inhibition, actives largely listed as inhibitors; 300,000 compounds, 1.2% hits; calls by dose curve; tested in HEK293 cells; further: potency means the concentration at half of the fitted maximal effect; on the % scale 0 is the no-effect control and ±100 the full control effect; nearly all actives have a fitted effect of over 50% in size
# * hit, by the source's call; ? = inconclusive; / = no result given; + = active, no number; [ ] = remark or other dose. This is a sample that favours compounds with a hit; in the whole collection about 8% have one here.
SMILES,SARS PLpro yeast,HCV inhibitor,HCMV inh,MARV entry inh,FMDV inh,Lassa entry inh
CC(OC(=O)c1cccc(NS(C)(=O)=O)c1)C(=O)Nc1ccc2c(c1)OCO2 (centres undefined),4%,7.1µM*,3,-26%,?,-21%
COC(=O)[C@@H]1[C@@H](C)N(Cc2ccccc2)C(=O)N[C@H]1c1cccc(C(F)(F)F)c1,0%,2.8µM*,-20,-19%[14.2 µM],0%,/
COc1cccc([C@H]2Oc3ccc(OC)cc3/C(=N\OC[C@@H](O)COCc3ccco3)[C@@H]2O)c1,/,/,/,14%[14.2 µM],/,/
COc1ccc(/C(C)=N/NC(=S)NCc2ccco2)cc1,-26%,-6%,-6,-11%,-11%,2.1µM*
COc1cc(CNCCO)cc(Cl)c1OCc1ccc(Cl)cc1Cl,-3%,?,-5,?,-5%,?
CCOc1cccc(/C=N/NC(=O)c2ccc3c(c2)OCCO3)c1O,-1%,?,+,?,10%,?
CC(=O)c1cccc(Nc2cc(C)nc3ccc(C)cc23)c1,0%,?,-8,?,-23%,-6%
CCN(CC)S(=O)(=O)c1ccc(N2CCOCC2)c(NC(=O)c2cccc3ccccc23)c1,-15%,3%,-23,-29%,0%,?
CCc1cc2c(nc1CC)CCN(CCC(C)=NOC[C@@H](O)[C@H]1O[C@@H]3OC(C)(C)O[C@H]3[C@@H]1O)C2,/,/,/,-6%[14.2 µM],/,/
Cc1ccc(C)c(N2CCN(C(=O)Cc3cn(C)c4ccccc34)CC2)c1,-8%,?,17,18µM*,?,21µM*
CCCOc1ccccc1C(=O)Nc1nc2c(s1)CCCC2,/,/,-64*,?,-13%,?
Cc1oc(S(=O)(=O)N2CCCCC2)cc1NC(=O)Nc1ccc(F)cc1,-1%,?,-1,/,6%,/
CN1CCN(S(=O)(=O)c2ccc(F)cc2)CC1,/,/,-35,/,-4%,/
CC1=C(C(=O)Nc2cc(C(=O)N3CCN(c4cccc(C)c4C)CC3)ccc2C)SCCO1,-10%,11µM*,-37,/,-9%,/
Cc1ccc(C(=O)/C=C2\NCC(C)NC2=O)cc1 (centres undefined),-7%,-2%,-18,5.6µM*,-72%,8.9µM*
Cc1ccc2nc3c(cc(C(N)=S)c(=N)n3CCCOC(C)C)c(=O)n2c1,-2%,25µM*,-19,-28%,12%,-2%
Cc1cc(C)cc(NC(=S)/N=C(\N)Nc2nc(C)c3ccccc3n2)c1,?,?,-79*,?,?,6%
COc1cc(CN2CCOc3ccc(CN4CCC(O)(c5cccnc5)CC4)cc3C2)ccc1F,/,/,/,/,1%,/
O=C(Nc1ccc(N2CCOCC2)nc1)c1ccc(C(F)(F)F)cc1,-1%,7.1µM*,-68*,9%[46.1 µM],8.9µM*,?
Cc1ccc(Cl)cc1NC(=O)CCS(=O)(=O)c1cccc2nonc12,1%,5%,-5,5%[46.1 µM],14%,27%
CO[C@H]1C=CO[C@@]2(C)Oc3c(C)c(O)c4c(O)c(c5c(nc6cc(C)ccn65)c4c3C2=O)NC(=O)/C(C)=C\C=C[C@H](C)[C@H](O)[C@@H](C)[C@@H](O)[C@@H](C)[C@H](OC(C)=O)[C@@H]1C,/,/,/,/,-18%,/
COc1ccccc1NC(=O)C1CCN(c2cnccn2)CC1,/,/,-12,-6%[46.1 µM],-13%,14%[46.1 µM]
COc1ccc(NS(=O)(=O)c2ccc(N3CCCCC3)c(NC(=O)C(C)NC(N)=O)c2)cc1 (centres undefined),2%,?,-28,-4%,19%,-9%
CC(=O)c1cccc(Nc2ncnc3ccc(Br)cc23)c1,-3%,?,?,?,?,?
Nc1nonc1C(=O)NCCNC(=O)c1ccc(Cl)cc1,0%,2%,9,0%[46.1 µM],15%,-15%
O=c1[nH]c(-c2ccccc2)ncc1OCc1ccccc1,/,18%,-63*,?,14%,3%
Cc1ccc(N(C(=O)C2COc3ccccc3O2)C(C(=O)NC2CCCCC2)c2cn(C)nc2C)cc1 (centres undefined),?,2%,/,1%,/,-15%
Cc1ccccc1C(=O)O/N=C(\N)c1ccccc1,-9%,?,85,?,11µM*,?
CCC(C(=O)OCC(=O)C1(O)CCC2C3CCC4=CC(=O)CCC4(C)C3C(O)CC21C)C(C)C (centres undefined),/,?,32,?,20µM*,?
OCC1OC(n2cnc3c(Cl)ncnc32)C(O)C1O (centres undefined),/,/,/,/,-11%,/
